# Screening data: PubChem, National Center for Advancing Translational Sciences (NCATS)
# A selection: hits, their analogues and other compounds. The true share with any hit is near 0.27%.
# Chronic BCR inh: qHTS Assay to Find Inhibitors of Chronic Active B-Cell Receptor Signaling | Potency, µM (series often up to 46.1 µM), usual class: inhibitors | ABC-DLBCL IkBa-CBG/CBR reporter, luminescence ratio, 4 h | actives 0.05% (n = 340,000) | AID 493014, 2011; active = well fitted inhibition curve with a large enough effect in the signal ratio, with a control signal flat, not every such curve was filed as active; inconclusive = small, poorly fitted or top-dose-only effect, or effect the other way, or a change in a side signal; the % refers to the signal ratio
#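 Concentration-response series (up to 46 uM) were applied to TMD8 dual-reporter cells for 4 h at 37C with doxycycline. Green/red ratio, after filter-overlap correction, defined %Activity; red signal alone was normalised to basal cells and zero luminescence.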
# MBNL1-CUG inh: qHTS Assay for Inhibitors of MBNL1-poly(CUG) RNA binding | Potency, µM (top dose mostly 57.5 µM), actives largely listed as inhibitors | AID 2675, 2010 | TR-FRET MBNL1-His/biotin-(CUG)12 binding, 665/545 ratio | Muscleblind-like protein 1 (Homo sapiens), Q9NR56 | actives 0.036% (n = 280,000); active = well fitted inhibition curve with a large enough effect in the signal ratio, with a control signal flat, not every such curve was filed as active; inconclusive = small, poorly fitted or top-dose-only effect, or effect the other way, or a change in a side signal; inactive = no such curve, though single readings can be large or run the other way; the % refers to the signal ratio
#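 TR-FRET between His-tagged MBNL1 and biotin-(CUG)12 RNA, detected with Tb anti-His antibody (0.055 ng/ul) and streptavidin-XL665 (5 nM), 60 min at room temperature. Compounds titrated 92 nM to 58 uM; 665/545 nm ratio normalized to buffer and complex controls.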
# B2AR arrestin: qHTS assay of beta-arrestin-biased ligands of beta2-adrenergic receptor; Beta-2 adrenergic receptor (Homo sapiens), P07550; beta-arrestin recruitment to beta2AR, cell-based reporter; Potency, µM (titrated, usually from 46.1 µM), usual class: activators; actives 0.02% (n = 330,000); also: nearly all actives have a fitted effect of over 65% in size
# Tb PFK inh-1: qHTS Assay to Find Inhibitors of T. brucei phosphofructokinase; ATP-dependent 6-phosphofructokinase (Trypanosoma brucei brucei), O15648; T. brucei PFK, ADP-Glo luminescence; Potency, µM (titrated, usually from 57.5 µM), actives largely listed as inhibitors; actives 0.17% (n = 330,000); also: nearly all actives have a fitted effect of over 60% in size
# Target sequence (O15648 whole entry, looked up): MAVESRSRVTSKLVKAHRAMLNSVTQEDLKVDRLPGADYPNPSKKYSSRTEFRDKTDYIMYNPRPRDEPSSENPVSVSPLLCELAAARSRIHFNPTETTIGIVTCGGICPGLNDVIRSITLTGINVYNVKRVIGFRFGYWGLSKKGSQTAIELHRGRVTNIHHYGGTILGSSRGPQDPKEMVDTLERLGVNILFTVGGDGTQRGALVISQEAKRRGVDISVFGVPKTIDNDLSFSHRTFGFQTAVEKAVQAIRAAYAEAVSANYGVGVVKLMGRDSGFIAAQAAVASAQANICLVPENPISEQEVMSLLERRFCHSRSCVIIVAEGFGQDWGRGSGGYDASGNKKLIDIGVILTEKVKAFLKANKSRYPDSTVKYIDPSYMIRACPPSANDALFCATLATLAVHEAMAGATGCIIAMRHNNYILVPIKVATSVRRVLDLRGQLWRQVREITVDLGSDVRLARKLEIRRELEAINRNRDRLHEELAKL
#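 Luminescent ADP detection (ADP-Glo, two-step: ATP depletion then ADP-to-ATP conversion for luciferase) reported PFK activity after 45 min room-temperature reaction of 1.25 nM enzyme with 0.5 mM F6P and 0.1 mM ATP at pH 8.0.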
# Tb PFK KinaseGlo: Tb PFK orthogonal confirmatory assay using ATP depletion (Kinase-Glo Plus) as an alternative measure of Tb PFK activity: Hit Validation; shares compounds with Tb PFK inh-1; Tb PFK enzyme, ATP depletion, Kinase-Glo Plus luminescence; Potency, µM (highest dose often 57.5 µM); actives 47% (n = 1,100); calls by dose curve; also: nearly all actives have a fitted effect of over 60% in size
# Tb PFK inh-2: Inhibitors of T. brucei phosphofructokinase: Hit Validation. shares compounds with Tb PFK inh-1. purified T. brucei PFK, ADP-Glo luminescence, 45 min. Potency, µM (top dose mostly 57.5 µM), actives largely listed as inhibitors. actives 41% (n = 1,100); also: nearly all actives have a fitted effect of over 60% in size
# Hits are given with their value; - = inactive; ? = inconclusive; . = no result given. Unless noted, calls follow the shape of the dose curve; as a rule, active = well fitted curve in the direction sought with a large enough effect; inconclusive = small, poorly fitted or top-dose-only effect, or another doubt; inactive = no such curve, though single readings can be large; an effect the other way counts as inactive or inconclusive.
SMILES,Chronic BCR inh,MBNL1-CUG inh,B2AR arrestin,Tb PFK inh-1,Tb PFK KinaseGlo,Tb PFK inh-2
CC(=O)N(C)Cc1ccc(C(=O)CCl)cc1,?,.,-,?,2.4µM,3µM
Cc1ccc(S(=O)(=O)CNC(=S)c2ccc3ccccc3c2)cc1,?,-,?,?,-,30µM
CCOC(=O)C1=C(C)c2ccccc2OC1(CC)C(=O)OCC (stereo not given),-,.,-,-,.,.
CCc1ccc(NC(=O)CSC2=Nc3ccccc3C3=NC(CCC(=O)NCCc4ccccc4)C(=O)N23)cc1 (stereo not given),-,.,.,.,.,.
CCCNC(=O)Cn1sc2nc(C)cc(C)c2c1=O,-,-,-,8.5µM,?,8.5µM
O=C(COC(=O)CCSc1ccc(F)cc1)NCc1ccc(F)cc1,-,.,-,-,.,.
O=C(COc1ccc(Cl)cc1)NCC(c1cccs1)S(=O)(=O)c1ccc(F)cc1 (stereo not given),-,.,.,.,.,.
COc1ccc(OC)c(/C=C/c2nc3ccccc3c(=O)n2-c2ccc(F)c(Cl)c2)c1,-,.,.,.,.,.
CCOC(=O)C1=C(C)Nc2ccccc2N=C1NC(=O)C1CCN(C(=O)c2ccccc2C)CC1,-,.,-,-,.,.
COCc1cccc(C2=CC(=O)C[C@H](c3ccc(F)cc3)C2)c1,-,.,-,-,.,.
CCN1CCN(C(=O)c2cc3cc([N+](=O)[O-])ccc3oc2=O)CC1,-,?,-,-,.,.
CCc1ccc(CNC(=O)c2cc(=O)[nH]c3ccc(S(=O)(=O)N4CCCCC4)cc23)cc1,-,.,.,.,.,.
O=C(NNC(=O)c1cc2cc3ccccc3nc2s1)c1ccc(F)cc1,-,?,-,?,?,?
CC(=O)C(C(c1ccccc1)c1c[nH]c2ccccc12)[N+](=O)[O-] (stereo not given),-,-,-,-,.,.
O=c1oc2c(CN3CCOCC3)c(O)ccc2cc1-c1ccc(Cl)cc1,-,.,.,.,.,.
O=C1C=C(NCc2ccc(Cl)cc2Cl)C2(CCCCC2)O1,-,-,-,11µM,5.4µM,17µM
CCn1cc(C(=O)NCc2ccco2)c(=O)c2cc(F)c(N3CCN(C(=O)c4ccco4)CC3)cc21,-,-,-,9.5µM,?,?
Cc1ccc(S(=O)(=O)CNC(=O)c2ccccc2)cc1,?,-,-,-,.,.
Fc1ccc(NCc2cccnc2)cc1F,-,-,-,24µM,13µM,27µM
CCOC(=O)C1CCCN(C(=O)Cn2sc3nc(C)cc(C)c3c2=O)C1 (stereo not given),?,-,-,1.5µM,?,3.8µM
O=S(=O)(c1ccc(Br)cc1)c1nc(-c2ccco2)oc1NCCCn1ccnc1,-,.,-,-,.,.
Cc1ccc(S(=O)(=O)Nc2ccccc2N2CCCCC2)cc1,?,.,-,-,.,.
COc1ccc(C(=S)NCS(=O)(=O)c2ccc(C)cc2)cc1,?,?,-,21µM,24µM,27µM
CCOC(=O)C1=C(C)c2ccccc2N(C(=O)OC)C1(C)C(=O)OCC (stereo not given),18µM,.,-,?,21µM,?
Cc1ccc(C)c(S(=O)(=O)N2CCN(c3nc(-c4cccnc4)nc4ccccc34)CC2)c1,-,.,-,-,.,.
SMILES,Chronic BCR inh,MBNL1-CUG inh,B2AR arrestin,Tb PFK inh-1,Tb PFK KinaseGlo,Tb PFK inh-2
COc1ccc(CN(CC(O)COCc2ccccc2)S(=O)(=O)c2ccccc2Br)cc1OC (stereo not given),-,.,-,-,.,.
N#Cc1sc(NCc2ccccn2)nc1Cl,?,-,-,?,?,?
O=C(Cn1nc(C(F)(F)F)c2c1CCCC2)Nc1cccc(Cl)c1,-,.,.,.,.,.
O=C(Nc1ccc2c(c1)OCCO2)c1ccc(Cl)c([N+](=O)[O-])c1,?,.,-,27µM,12µM,27µM
Fc1cc2ncn(Cc3ccccc3)c2cc1F,-,-,-,?,?,?
N#Cc1c(N)nc2c(c1N)CC(COc1ccccc1)O2 (stereo not given),-,-,-,?,-,-
O=C(CSc1nnc2ccccn12)NNC(=O)c1cccc(Cl)c1,?,.,-,-,.,.
O=C(CCNc1cc(Cl)cc(Cl)c1)c1ccco1,-,-,-,?,.,.
O=C(NCC(F)(F)F)c1ccc(S(=O)(=O)Nc2ccccc2N2CCCC2)cc1,-,.,-,?,-,?
